An excerpt weighted towards active compounds, which were near 17% of everything screened.
HepG2 tox: kills HepG2 cells in TGF-b inhibitor counter-screen. HepG2 CAGA-GFP viability, ATP luminescence, 18 h. Potency, µM (series often up to 46.1 µM), usual class: cytotoxic. 0.76% of 410,000 active
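HepG2 CAGA-GFP cells (1000/well, DMEM with 1% FBS) received compound, then TGF-beta at 500 pg/mL final, and were incubated 18 hours at 37 degrees C. Viability was read by CellTiter-Glo luminescence. Media-only wells were set as complete cell-killing and DMSO as no toxicity.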
DT40 TDP1 no CPT: qHTS for Inhibitors of human tyrosyl-DNA phosphodiesterase 1 (TDP1): qHTS in cells in absence of CPT; 15% of 420,000 active; Potency, µM (highest dose often 46.2 µM), hits mostly inhibitors; DT40 Tdp1-/- hTDP1 cells, no CPT, ATP luminescence, 48 h; note: nearly all actives have a fitted effect of over 55% in size
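Chicken DT40 Tdp1-/- cells complemented with human TDP1, screened without camptothecin (DMSO vehicle only), 400 cells/well. Compounds pin-transferred, cells incubated at 37 °C for at least 48 hr. Growth read as ATP-dependent luminescence (CellTiter-Glo, 30 min at RT).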
TGFb SMAD3 inh: TGF-b pathway inhibition | HepG2 CAGA-GFP TGF-b/SMAD3 reporter, GFP fluorescence, 18 h; TGF-beta stimulated, 500 pg/mL final | Potency, µM (highest dose often 46.1 µM), usual class: inhibitors | 1.2% of 410,000 active | AID 588855; note: nearly all actives have a fitted effect of over 65% in size
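TGF-beta reporter screen: HEPG2 CAGA-GFP, 1% FBS, 500 pg/mL TGF-beta final, 18 h; per-cell GFP summed per well; curves fitted and categorized by class.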
HT1080NT lethal: kills 2HG-producing HT-1080-NT fibrosarcoma cells. HT-1080-NT fibrosarcoma viability, CellTiter-Glo ATP luminescence, 48 h. Potency, µM (doses to about 46.1 µM), usual class: cytotoxic. 1.6% of 360,000 active. AID 686970;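 note: NT is the 2HG producing partner of a matched IDH1 knockdown line; nearly all actives have a fitted effect of over 55% in size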
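Fibrosarcoma NT cells, 750 per well in 5% FBS RPMI, were exposed to compound for 48 hours. Viability: CellTiter-Glo luminescence.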
DT40 TDP1 CPT: DT40-hTDP1 cell growth loss with CPT; chicken DT40 Tdp1-/-;hTDP1 cells + 20 nM CPT, ATP luminescence, 48 h; Potency, µM (doses to about 46.2 µM), most hits filed as inhibitors; 12% of 420,000 active; note: nearly all actives have a fitted effect of over 55% in size
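Cell growth measured by CellTiter-Glo luminescence after a minimum 48 h, 37 C compound exposure with 20 nM CPT in Tdp1-knockout DT40 cells stably expressing hTDP1, seeded 400/well; qHTS titration format.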
HT1080 IDH1KD tx: kills HT-1080 cells with IDH1 knockdown. HT-1080 IDH1 knockdown viability, ATP luminescence, 48 h. Potency, µM (series often up to 46.1 µM), actives largely listed as cytotoxic. 2% of 360,000 active
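Assay cells: HT-1080 with IDH1 knockdown, 750 per well, RPMI/5% FBS. Exposure: 48 h at 37 °C following 2 h pre-incubation. Read: CellTiter-Glo luminescence; fitted concentration-response, curve class assigned.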
Hits are given with their value; 0 = inactive; ? = inconclusive; - = no result given. Calls come from the whole dose curve; as a rule, active = well fitted curve in the direction sought with a large enough effect; inconclusive = small, poorly fitted or top-dose-only effect, or another doubt; inactive = no such curve, though single readings can be large; an effect the other way counts as inactive or inconclusive.

SMILES	HepG2 tox	DT40 TDP1 no CPT	TGFb SMAD3 inh	HT1080NT lethal	DT40 TDP1 CPT	HT1080 IDH1KD tx
O=[N+]([O-])c1ccc(C=Nc2ccccc2)cc1	0	?	0	0	?	0
CC(=O)c1cccc([N+](=O)[O-])c1	0	0	0	0	0	0
CN(Cc1ccccc1)S(=O)(=O)c1ccc(C(=O)Nc2nnc(C3CC3)o2)cc1	0	20.6µM	0	0	14.6µM	?
CCSc1ccc(-c2cc(NC=O)c3ncc(-c4cccc(C(=O)N(C)C)c4)n3c2)cc1	0	?	?	?	?	?
COc1ccc(-c2ccc3c(c2)S(=O)(=O)c2cccc(C(=O)N4CCN(c5c(Cl)cncc5Cl)CC4)c2C3=O)cc1OC	0	5.17µM	0	0	5.8µM	0
COc1ccc2[nH]cc(CCNC(=O)c3cnn(-c4ccc(C)cc4)c3C3CCN(C(=O)OC(C)(C)C)CC3)c2c1	0	5.17µM	?	-	9.2µM	-
O=C(CSc1ccc(Cl)cc1)N1CCN(c2c(Cl)cccc2[N+](=O)[O-])CC1	0	15µM	?	0	16µM	0
C/C(N)=C(/C#N)C(=O)CSc1nc2ccccc2[nH]1	0	?	0	0	?	0
COc1ccc(CN2CCN(C(=O)CC(C)C)CC2)cc1Br	0	?	0	0	0	0
O=c1ncn(-c2ccccc2F)c2ncccc12	0	0	0	0	0	0
Cn1nc(-c2ccc(Cl)cc2)c2cc(C(=O)N3CCOCC3)sc21	0	20.6µM	0	0	?	0
COc1ccc(-c2nc(CN3CCCC(C(=O)NC4CCCC4)C3)c(C)o2)cc1 (configuration not stated)	0	?	0	0	?	0
COc1ccc(/C=N\NC(=O)c2ccc([N+](=O)[O-])cc2)cc1COc1c(F)c(F)cc(F)c1F	0	?	0.355µM	0	?	0
COc1cccc2sc(N3CCN(C(=O)c4ccco4)CC3)nc12	0	?	0	0	0	0
Cc1cc(C)cc(NC(=O)CSc2nc3c(oc4ccccc43)c(=O)n2-c2ccccc2)c1	0	?	?	0	0	0
CCn1cc(C(=O)O)c(=O)c2cc(F)c(N3CCN(C(=S)NC(=O)c4ccc(F)cc4)CC3)cc21	0	?	0	0	?	0
CCN(CC)C(=O)[C@H]1C[C@H](CC(=O)NCCN2CCOCC2)C(=O)N2CCc3c([nH]c4cc(-c5ccco5)ccc34)[C@]12C	0	?	0	0	21µM	0
Cc1ccc(S(=O)(=O)N2C[C@H]3C(=O)C[C@@H](c4ccccc4)N(S(=O)(=O)c4ccccc4[N+](=O)[O-])[C@H]3C[C@H]2c2ccccc2)cc1	0	0	0	0	0	0
CCCCN(CC)CCCNC(=O)c1cc2c(=O)n(CC)c3ccccc3c2s1	0	?	13µM	18µM	?	29µM
C=CCNc1nc(NCc2ccc(N(C)C)cc2)c2sc(-c3ccccc3)cc2n1	12.6µM	5.8µM	?	?	6.51µM	?
COc1ccc(NC(=S)N2CCC(Cc3ccccc3)CC2)cc1	0	5.2µM	0	0	10µM	0
COc1ccc(CCNC(=O)CN(c2cc(OC)ccc2OC)S(=O)(=O)c2ccccc2)cc1	0	?	0	0	?	0
COC(=O)CN(c1ccccc1OC)S(=O)(=O)c1ccccc1	0	0	0	0	0	0
CCOC(=O)C1CCCN(c2nc3ccccc3nc2C(C#N)C(=O)OCC)C1 (configuration not stated)	0	23.1µM	?	?	?	0
CCN1CCN(c2ccc(S(=O)(=O)N3CCOCC3)cc2NC(=O)CC(C)C)CC1	0	0	0	0	0	0
Cc1c(-c2nc(-c3ccc4c(c3)[nH]c(=O)n4C)no2)cccc1[N+](=O)[O-]	0	0	0	-	0	-
CC(C)(C)c1ccc(C(=O)Cn2cnnc2C#N)cc1	0	16µM	0	?	21µM	?
CCOc1ccc(NC(=O)C2CCCN(S(=O)(=O)c3ccc(Br)s3)C2)cc1 (configuration not stated)	0	0	0	-	0	-
Cc1ccc(-c2nc3cnccn3c2Nc2c(C)cccc2C)o1	0	10.3µM	?	0	5.8µM	0
